Screening data: PubChem BioAssay, several laboratories
An excerpt weighted towards active compounds, which were near 1.5% of everything screened.
Smad3 FoxH1 inh: inhibitors of human Smad3 transcription factor binding; 88,000 compounds, 0.29% hits; AID 630; P84022; inhibition, % at 25 µM; TR-FRET Smad3/Dy647-FoxH1 peptide binding, europium anti-His;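 active means compounds that reduce the energy-transfer binding signal between the protein and its labelled peptide by more than half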
Target sequence (P84022 whole entry, looked up): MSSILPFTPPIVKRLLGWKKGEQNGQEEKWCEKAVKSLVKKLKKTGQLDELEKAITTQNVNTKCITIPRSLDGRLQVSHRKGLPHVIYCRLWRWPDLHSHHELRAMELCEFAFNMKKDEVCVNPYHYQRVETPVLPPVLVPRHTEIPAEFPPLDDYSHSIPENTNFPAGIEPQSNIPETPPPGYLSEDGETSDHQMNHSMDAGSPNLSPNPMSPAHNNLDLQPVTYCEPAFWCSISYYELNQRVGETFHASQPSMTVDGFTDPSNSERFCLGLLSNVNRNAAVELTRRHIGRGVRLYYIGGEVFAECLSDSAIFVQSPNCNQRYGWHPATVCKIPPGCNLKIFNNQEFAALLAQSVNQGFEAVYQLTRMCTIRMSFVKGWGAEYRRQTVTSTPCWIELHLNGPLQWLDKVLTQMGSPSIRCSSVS
PLK1 kinase inh: inhibitors of human PLK1 kinase; recombinant PLK1 kinase, TR-FRET peptide phosphorylation; inhibition, % at 10 µM; 97,000 compounds, 0.53% hits; AID 619;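 active means inhibition of 50% or more in the single-concentration screen; inactive means inhibition below 50%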
Plk1 PBD FP: Plk1 (human) PBD binding inhibition. P53350. Plk1 PBD phosphopeptide binding, fluorescence polarization. inhibition, %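 (tested at about 20 µM)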. 97,000 compounds, 0.13% hits. AID 693; in the data active means inhibition above about 34%, passing the limit was not always enough
EphB4 ephrin blk: antagonists of human EphB4-ephrin-B2 interaction; P54760; EphB4 LBD / TNYL-RAW-Alexa532 peptide, fluorescence polarization; inhibition, % at 7 µM; 97,000 compounds, 0.15% hits; AID 720;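 active means inhibition above the screen-wide mean inhibition plus 3 SD, cut at about 15% in these data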
FAK inh: inhibitors of human focal adhesion kinase; Q05397; biochemical FAK kinase activity assay; inhibition, %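 (tested at 7 µM)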; 97,000 compounds, 0.84% hits; AID 727; in the data active means inhibition above about 19%
Large screens that a line does not name were inactive; [ ] = another dose, or the depositor's remark.

CC(NC(=O)Cn1cnc2c1c(=O)n(C)c(=O)n2C)c1ccccc1 (centres undefined)	none
O=C1C(=O)N(CCO)C(c2ccccc2)/C1=C(\O)c1ccccc1 (centres undefined)	PLK1 kinase inh 55
COc1ccccc1S(=O)Cc1ccc(C(=O)NCCc2ccc(Cl)cc2)o1 (centres undefined)	PLK1 kinase inh 60
CCOC(=O)c1ccc(Nc2ncnc3nc[nH]c23)cc1	PLK1 kinase inh 68
CCOCCCNC(=O)c1cn(CC(C)C)c(=O)c2cc(OC)c(OC)cc12	none (no result: PLK1 kinase inh, Plk1 PBD FP, EphB4 ephrin blk, FAK inh)
CC1(c2ccc3noc(-c4ccc(F)cc4)c3c2)OCCO1	none
CCCCCCNC(=O)CC(NS(=O)(=O)c1ccc(NC(C)=O)cc1)C(C)C (centres undefined)	none
COc1cccc(-c2nc(CS(=O)CC(=O)NC3CCCC3)c(C)o2)c1 (centres undefined)	PLK1 kinase inh 66
O=C(NCCO)c1ccc(Cl)cc1	Smad3 FoxH1 inh 58 (no result: PLK1 kinase inh, Plk1 PBD FP, EphB4 ephrin blk, FAK inh)
CC(=O)O[C@H]1CC[C@@]2(C)C(=CC[C@@H]3[C@H]4CC[C@@H]([C@H](C)C(=O)O)[C@]4(C)CC[C@H]32)C1	Smad3 FoxH1 inh 52 (no result: PLK1 kinase inh, Plk1 PBD FP, EphB4 ephrin blk, FAK inh)
COc1ccc(-c2cc(C#N)nc(N3CCNCC3)n2)cc1	PLK1 kinase inh 55
Clc1ccc(-c2nnc(Sc3nc4ccccc4o3)c3ccccc23)cc1	none (no result: Smad3 FoxH1 inh)
CC(=O)c1ccc(OCC(O)CN2CCN(Cc3ccccc3)CC2)cc1 (centres undefined)	PLK1 kinase inh 65
CC1CCN(S(=O)(=O)c2cc(Br)cc(C(=O)NC3=NCCS3)c2)CC1	EphB4 ephrin blk 17
CCn1c(SCc2cccnc2)nnc1-c1c[nH]c2ccccc12	PLK1 kinase inh 67
COc1ccc(CC(=O)Nc2c3c(nn2-c2cccc(Cl)c2)CS(=O)(=O)C3)cc1	none
CCN(CC)CCOc1nc(C)nc2c1oc1ccccc12	none
CN(C)Cc1cc(C(C)(C)C)ccc1-c1ccc(C(C)(C)C)cc1CN(C)C	Smad3 FoxH1 inh 70 (no result: PLK1 kinase inh, Plk1 PBD FP, EphB4 ephrin blk, FAK inh)
O=C(C1CC1)N1CCc2cc(S(=O)(=O)N3CCOCC3)ccc21	PLK1 kinase inh 69
COc1ccc(C(=O)NCc2ccccc2OC)c(OC)c1	none
O=C1c2ccccc2-c2cc([N+](=O)[O-])c([N+](=O)[O-])cc21	Smad3 FoxH1 inh 52 (no result: PLK1 kinase inh, Plk1 PBD FP, EphB4 ephrin blk, FAK inh)
O=C(CCSCCc1ccccn1)Nc1ccc(Cl)cn1	Smad3 FoxH1 inh 54[fluorescence artefact?]
CCn1c(=S)sc2c(=O)n(-c3ccccc3)c(SC)nc21	none
CC(=O)Nc1ccc(S(=O)(=O)NCc2ccc3c(c2)cc(C)n3C)cc1	PLK1 kinase inh 62
O=C(O)c1ccccc1C1=Nc2ccc(O)cc2Oc2cc(O)ccc21	Plk1 PBD FP 50
O=C(NCCNC1CCN(Cc2ccccc2)CC1)c1cccs1	none (no result: Smad3 FoxH1 inh)
COc1ccc(-c2nc(CS(=O)CC(=O)NC3CCCc4ccccc43)c(C)o2)cc1OC (centres undefined)	PLK1 kinase inh 69
CCN(CC)S(=O)(=O)c1ccc(N2CCCC2)c(C(=O)OCC(=O)/C(C#N)=C(\C)N)c1	none
Cc1nccn1S(=O)(=O)c1ccc(Br)cc1Br	none
CCCOC(=O)C(C)n1cnc2sc(C)c(C)c2c1=O (centres undefined)	EphB4 ephrin blk 16 (no result: Smad3 FoxH1 inh)
CN1CCN(CN2C(=O)[C@H]3[C@H]4C=C[C@@H]([C@@H]3C2=O)[C@H]2[C@@H]3C(=O)N(CN5CCN(C)CC5)C(=O)[C@@H]3[C@@H]42)CC1	Smad3 FoxH1 inh 57 (no result: PLK1 kinase inh, Plk1 PBD FP, EphB4 ephrin blk, FAK inh)
CCOc1ccc(-n2c(SCC(=O)NCc3ccco3)nnc2-c2c[nH]c3ccccc23)cc1	none
O=C1CCCCCCC1Sc1ccccc1[N+](=O)[O-] (centres undefined)	none (no result: Smad3 FoxH1 inh)
COC(=O)[C@H](C)NC(=O)Nc1ccc(OC)cc1OC	none
CCn1c(=S)sc2c(=O)[nH]c(C)nc21	PLK1 kinase inh 58
O=C(c1ccco1)N1CCN(C(=O)C2CCN(S(=O)(=O)c3cnc[nH]3)CC2)CC1	none (no result: PLK1 kinase inh, Plk1 PBD FP, EphB4 ephrin blk, FAK inh)
Clc1ccc(Sc2ccc(/C=N/n3cnnc3)o2)cc1	none
CCOC(=O)/C(C#N)=C1/C=CN(c2ccccc2)C=N1	none (no result: PLK1 kinase inh, Plk1 PBD FP, EphB4 ephrin blk, FAK inh)
CCCSc1nnc(-c2c[nH]c3ccccc23)n1C	PLK1 kinase inh 64
CC(=O)c1ccc(OCC(O)CN2CCN(c3ccccn3)CC2)cc1 (centres undefined)	PLK1 kinase inh 69
COc1ccccc1-c1cc2nc(C)c(CCC(=O)NCc3ccco3)c(C)n2n1	none (no result: PLK1 kinase inh, Plk1 PBD FP, EphB4 ephrin blk, FAK inh)
O=C(Nc1ccc2c(c1)OCO2)N1CCN(c2ccccc2Cl)CC1	none
CCCn1c(=O)c(C(=O)Nc2nnc(CC)s2)c(O)c2ccccc21	Smad3 FoxH1 inh 53[fluorescence artefact?] (no result: PLK1 kinase inh, Plk1 PBD FP, EphB4 ephrin blk, FAK inh)
Cc1ccc(/C=N\NC(=O)Cn2nnc3ccccc32)o1	none (no result: Smad3 FoxH1 inh)
CC(C)OCCCn1c(=NC(=O)c2ccncc2)c(C#N)cc2c(=O)n3ccccc3nc21	none
Cn1c(SCC(=O)NCc2ccco2)nnc1-c1c[nH]c2ccccc12	PLK1 kinase inh 65
Cc1nc2ccccc2c(=O)n1/N=C/c1c(O)ccc2oc3c(c12)CCCC3	none
Cc1cc(C)cc(NC(=O)CSc2nnc(CN3CCOCC3)n2C)c1	none
Cc1cc(C)n2nc(SC3CCCCN(C(=O)c4ccc(F)cc4)C3=O)nc2n1 (centres undefined)	EphB4 ephrin blk 19
COCCn1c(C)cc(C(=O)COc2nc3ccccc3nc2C)c1C	EphB4 ephrin blk 20
CCn1ncc(Br)c1C(=O)Nc1ccccc1C(=O)OC	FAK inh 53
CCOC(=O)c1sc(NC(=O)C2C3C=CC(C3)C2C(=O)O)nc1C (centres undefined)	none
CN(CC1CCCO1)S(=O)(=O)c1ccc(C(=O)Nc2nc(-c3ccccn3)cs2)cc1 (centres undefined)	none
O=C(c1nc2ccccc2s1)N1CCSCC1	none
Cc1sc2nc(CN(Cc3cccs3)C(=O)NC3CCCCC3)[nH]c(=O)c2c1C	PLK1 kinase inh 57 (no result: Smad3 FoxH1 inh)
CCOC(=O)C1CCN(CC(O)COc2ccc(C(C)=O)cc2)CC1 (centres undefined)	PLK1 kinase inh 65
O=C(CCSc1ccccc1)Nc1nc2c(s1)COc1ccccc1-2	none
COc1ccccc1S(=O)Cc1ccc(C(=O)NC2CCCC2)o1 (centres undefined)	none
NCCSS(=O)(=O)CCN	Smad3 FoxH1 inh 62 (no result: PLK1 kinase inh, Plk1 PBD FP, EphB4 ephrin blk, FAK inh)
Cc1ccc(-c2nc(CS(=O)CC(=O)NC3CCC(C)CC3)c(C)o2)cc1 (centres undefined)	PLK1 kinase inh 65
O=C(Cc1ccccc1)Nc1c2c(nn1-c1cccc(Cl)c1)CS(=O)(=O)C2	PLK1 kinase inh 66
COc1ccc(N2Cc3cccc(C(=O)N4CCOCC4)c3C2=O)cc1	none
Cc1cccc(-c2nc(CS(=O)CC(=O)N3CCN(C)CC3)c(C)o2)c1 (centres undefined)	PLK1 kinase inh 57
CCCSc1nnc(-c2c[nH]c3ccccc23)n1CC	PLK1 kinase inh 60
CCCN(CCC)CCNC(=O)CS(=O)Cc1nc(-c2ccc(C)cc2)oc1C (centres undefined)	none
